According to PubChem BioAssay (NCATS):
“And” between values parts separate entries of the source, which are not always exact repeats. Equal entries are not always repeated. Inconclusive results are not listed. Entries that show only a call come without a potency. The source made the active and inactive calls. Unless noted, calls follow the shape of the dose curve; as a rule, active = well fitted curve in the direction sought with a large enough effect; inconclusive = small, poorly fitted or top-dose-only effect, or another doubt; inactive = no such curve, though single readings can be large; an effect the other way counts as inactive or inconclusive.

Assays:
[1] = Cell Viability - BJ (AID 421; calls by dose curve;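 also: potency is read from the fitted curve at half-maximal effect; cells exposed to compound for 40 hours at 37 °C before readout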); settings: BJ fibroblast viability, qHTS
How it was run: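 Cytotoxicity in human BJ foreskin fibroblasts is scored as loss of cellular ATP after a 40-hour exposure, measured by luciferase luminescence. Controls are DMSO and 100 uM tamoxifen.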

[2] = Cell Viability - HepG2 (AID 433; calls by dose curve;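 also: potency is read from the fitted curve at half-maximal effect; cells exposed to compound for 40 hours; potency for ATP loss meaning cytotoxicity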); settings: qHTS
How it was run: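 HepG2 hepatocellular carcinoma cells (1500/well) were treated with compounds for 40 h at 37 °C in complete medium; intracellular ATP was read by CellTiter-Glo luminescence. Data were normalized to DMSO and 100 uM tamoxifen, and AC50 came from Hill fits.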

[3] = Cell Viability - Mesenchymal (AID 546); settings: mesenchymal cells viability, qHTS; activity change, negative = cytotoxicity: at 91.7 µM (top of the series);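 also: cells exposed to compound for 40 hours before reading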
How it was run: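 AC50 values reflect the drop in intracellular ATP in a human kidney mesenchymal line derived from normal glomeruli. Treatment lasts 40 hr at 37 °C in complete medium, and the signal comes from CellTiter-Glo luminescence.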

[4] = Cellular Toxicity (caspase-3) Jurkat (AID 655); settings: Jurkat caspase-3 activation, luminescence; caspase-3 activation: at 92.2 µM (top of the series), DMSO = 0%, tamoxifen = 100%;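 also: cells exposed to compound for 16 h at 37 °C before reading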; also: potency is read from the fitted curve at half-maximal effect
How it was run: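 Jurkat cells (5000/well) in complete medium were treated with compounds for 16 hr at 37 °C, then Caspase-Glo 3/7 luminescence was read after 20 min at room temperature. Data normalized to DMSO (basal) and 100 uM tamoxifen (100%); AC50 from Hill fit.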

[5] = Cell Viability - LYMP1-002 - Assay at 16 hr (AID 948); settings: LYMP1-002 lymphoblastoid cell viability; series mostly up to 92.2 µM; also: potency is read from the fitted curve at half-maximal effect
How it was run: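 Human lymphoblastoid cells (LYMP1-002), 2500/well, were preincubated 5 hr at 37 C, then exposed to compounds for 16 hr at 37 C in complete medium. Cellular ATP was read by CellTiter-Glo luminescence after 30 min at room temperature; AC50 from Hill fits.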

[6] = MultiTox-Fluor Cytotoxicity Assay - LYMP1-002 - Live Cells (AID 955); settings: LYMP1-002 lymphoblastoid live-cell protease fluorescence viability; series mostly up to 46.1 µM
How it was run: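 Cytotoxicity in the human lymphoblastoid line LYMP1-002 is measured as loss of live-cell protease activity after 16 h treatment in complete culture medium. AC50 is derived from Hill-equation fits of qHTS concentration-response data.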

[7] = Cell Viability - LYMP2-003 (AID 965); settings: LYMP2-003 lymphoblastoid cell viability; series mostly up to 92.2 µM;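 also: cells exposed to compounds for 24 h before reading; nearly all actives have a fitted effect of over 50% in size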; also: potency is read from the fitted curve at half-maximal effect
How it was run: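 Human lymphoblastoid cells (2500/well) were pre-incubated 5 hr at 37 C, then exposed to compounds over a concentration range for 24 hr at 37 C. Intracellular ATP was read by CellTiter-Glo luminescence; AC50 came from Hill-equation fits.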

[8] = Cell Viability - LYMP2-011 (AID 969); settings: LYMP2-011 lymphoblastoid cells viability; series mostly up to 92.2 µM; also: nearly all actives have a fitted effect of over 60% in size; also: potency is read from the fitted curve at half-maximal effect
How it was run: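 Acute toxicity is scored as a concentration-dependent drop in intracellular ATP of a human lymphoblastoid line after 24 hr treatment. Values are AC50s modeled with the Hill equation.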

[9] = Cell Viability - LYMP2-013 (AID 970); settings: LYMP2-013 lymphoblastoid cells viability; series mostly up to 92.2 µM; also: nearly all actives have a fitted effect of over 55% in size; also: potency is read from the fitted curve at half-maximal effect
How it was run: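 Acute toxicity was measured in human lymphoblastoid cells (2500/well) exposed to compound titrations for 24 hr, with ATP luminescence (CellTiter-Glo) as read-out and AC50 fitted by Hill equation.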

[10] = Cell Viability - LYMP2-023 (AID 975); settings: LYMP2-023 lymphoblastoid cell viability; series mostly up to 92.2 µM; also: nearly all actives have a fitted effect of over 55% in size; also: potency is read from the fitted curve at half-maximal effect;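 as to activity change, negative = cytotoxicity: cellular ATP measured by luciferase luminescence as viability proxy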
How it was run: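 Concentration-dependent drop in intracellular ATP measures acute cytotoxicity in a human lymphoblastoid line treated for 24 hours in complete culture medium. AC50 values are taken from Hill-equation fits of qHTS data.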

[11] = Cell Viability - LYMP2-002 (AID 977); settings: LYMP2-002 lymphoblastoid cell viability, qHTS; series mostly up to 92.2 µM;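 also: compound exposure lasted 24 h at 37 °C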; also: potency is read from the fitted curve at half-maximal effect
How it was run: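 Cytotoxicity is scored as concentration-dependent loss of cellular ATP in a human lymphoblastoid line after 24 hr compound treatment at 37 C. AC50 is obtained by modelling concentration-response data with the Hill equation.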

[12] = Cell Viability - LYMP2-006 (AID 978); settings: LYMP2-006 lymphoblastoid cell viability, qHTS; series mostly up to 92.2 µM; also: nearly all actives have a fitted effect of over 60% in size; also: potency is read from the fitted curve at half-maximal effect
How it was run: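 Human lymphoblastoid cells, 2500 per well, were preincubated 5 hr at 37 C, then exposed to compounds for 24 hr at 37 C in complete medium. Viability was read as intracellular ATP by CellTiter-Glo luminescence; AC50 from Hill-equation fits of qHTS concentration-response data.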

[13] = Cell Viability - LYMP2-008 (AID 980); settings: LYMP2-008 lymphoblastoid cell viability, qHTS; series mostly up to 92.2 µM; also: nearly all actives have a fitted effect of over 60% in size; also: potency is read from the fitted curve at half-maximal effect
How it was run: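 Acute cytotoxicity is scored as concentration-dependent loss of cellular ATP in a human lymphoblastoid line after 24 hr treatment at 37 C. ATP is quantified by luciferase luminescence.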

[14] = Cell Viability - LYMP2-012 (AID 982); settings: LYMP2-012 lymphoblastoid cell viability qHTS; series mostly up to 92.2 µM;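 also: cellular ATP by luciferase luminescence where a drop means cytotoxicity; cells exposed to compound for one day before reading; nearly all actives have a fitted effect of over 55% in size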; also: potency is read from the fitted curve at half-maximal effect
[15] = Cell Viability - LYMP2-020 (AID 986); settings: series mostly up to 92.2 µM; also: nearly all actives have a fitted effect of over 55% in size; also: potency is read from the fitted curve at half-maximal effect
How it was run: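 Acute cytotoxicity in a human lymphoblastoid line is scored as a concentration-dependent fall in cellular ATP after 24 hr at 37 C in complete medium. The positive control is tetraoctylammonium bromide, and potency is given as Hill-fit AC50.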

[16] = Cell Viability - LYMP2-022 (AID 987); settings: LYMP2-022 lymphoblastoid cell viability; series mostly up to 92.2 µM; also: nearly all actives have a fitted effect of over 55% in size; also: potency is read from the fitted curve at half-maximal effect
How it was run: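 Acute toxicity in a human lymphoblastoid line is scored as decreased intracellular ATP after 24 hr compound treatment at 37 C. ATP is measured by CellTiter-Glo luminescence; curves are fitted with the Hill equation to give AC50.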

[17] = Cell Viability - LYMP2-024 (AID 988); settings: LYMP2-024 lymphoblastoid cell viability; series mostly up to 92.2 µM; also: nearly all actives have a fitted effect of over 60% in size; also: potency is read from the fitted curve at half-maximal effect
How it was run: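 Acute toxicity is measured as concentration-dependent loss of intracellular ATP in a human lymphoblastoid line treated 24 hours at 37 C. Luciferase luminescence quantifies ATP; AC50 values come from standard Hill-equation modelling.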

[18] = Cell Viability - LYMP1-002 - Assay at 40 hr (AID 994); settings: LYMP1-002 lymphoblastoid cell viability; series mostly up to 92.2 µM; also: nearly all actives have a fitted effect of over 60% in size; also: potency is read from the fitted curve at half-maximal effect
How it was run: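 Viability in the human lymphoblastoid line was measured as intracellular ATP via CellTiter-Glo after 40 hr compound exposure. Tetraoctylammonium bromide served as positive control.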

[19] = qHTS assay for small molecule antagonists of retinoid X receptor alpha signaling (AID 588546); settings: HEK293T RXRa-UAS-bla, beta-lactamase ratio, antagonist mode; measured here: W530 green channel, cytotoxicity proxy;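 also: cells stimulated with 9-cis-retinoic acid as agonist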
How it was run: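 Beta-lactamase reporter inhibition, read as CCF4 fluorescence ratio (ex 405, em 460/530 nm) after 2 h at RT. HEK293T UAS-bla cells, 2500/well, were stimulated with 9-cis-RA at 500 or 100 nM final alongside test compound for 18 h at 37 C.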

[20] = qHTS assay for environmental chemicals that activate the Aryl hydrocarbon Receptor (AhR) signaling pathway (AID 651777); settings: 1A2-DRE human hepatoma cells, luciferase, 24 h; activation: stronger effect = higher value; also: nearly all actives have a fitted effect of over 15% in size
How it was run: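 Human hepatoma 1A2-DRE cells stably carrying a DRE/CYP1A2 promoter–luciferase reporter, 1,200 cells/well, exposed to compound 24 hr at 37 C. Luciferase read by One-Glo luminescence after 30 min at room temperature; increased signal marks AhR activation.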

| SMILES | Potency [1] | Potency [2] | Potency [3] | Potency [4] | Potency [5] | outcome [6] | Potency [7] | Potency [8] | Potency [9] | Potency [10] | Potency [11] | Potency [12] | Potency [13] | Potency [14] | Potency [15] | Potency [16] | Potency [17] | Potency [18] | max response [19] | activation [20] |
| --- | --- | --- | --- | --- | --- | --- | --- | --- | --- | --- | --- | --- | --- | --- | --- | --- | --- | --- | --- | --- |
| Cc1ccc(S(N)(=O)=O)cc1 | > 92 µM (inactive) | > 92 µM (inactive) | inactive | inactive | inactive | inactive | inactive | inactive | inactive | inactive | inactive | inactive | inactive | inactive | inactive | inactive | inactive | inactive | -1.11% and -7.98% | -0.842% (inactive) |
| O=[N+]([O-])c1cc(Cl)c(Cl)c(Cl)c1Cl | > 92 µM (inactive) | > 92 µM (inactive) | inactive | inactive | inactive | inactive | inactive |  |  | inactive | inactive |  |  | inactive |  |  |  | inactive | 11.9% | -0.451% (inactive) |
| O=[N+]([O-])c1cccc(I)c1 | > 92 µM (inactive) | > 92 µM (inactive) | inactive | inactive | inactive | inactive | inactive | inactive | inactive | inactive | inactive | inactive | inactive | inactive | inactive | inactive | inactive | inactive | -5.01% | 0.159% (inactive) |
| S=C(NC1CCCCC1)NC1CCCCC1 |  |  | inactive | inactive | inactive | inactive | inactive | inactive | inactive | inactive | inactive | inactive | inactive | inactive | inactive | inactive | inactive | inactive | -2.99% | 5.57% (inactive) |
| O=C(O)/C=C/c1ccc(/C=C/C(=O)O)cc1 | > 92 µM (inactive) | > 92 µM (inactive) | inactive | inactive | inactive | inactive | inactive | inactive | inactive | inactive | inactive | inactive | inactive | inactive | inactive | inactive | inactive | inactive | -0.222% | 0.407% (inactive) |
| Oc1cc(Cl)cc(Cl)c1Cl | > 92 µM (inactive) | > 92 µM (inactive) | inactive | inactive | inactive | inactive | inactive | inactive | inactive | inactive | inactive | inactive | inactive | inactive |  | inactive |  | inactive |  | 2.22% (inactive) |
| CC(=O)OC(C(=O)c1ccccc1)c1ccccc1 (stereo unspecified) | > 92 µM (inactive) | > 92 µM (inactive) | inactive | inactive | inactive | inactive | inactive | inactive | inactive | inactive | inactive | inactive | inactive | inactive | inactive | inactive | inactive | inactive | -6.89% | -0.426% (inactive) |
| O=C1c2ccccc2C(=O)C1(O)O |  | > 92 µM (inactive) | inactive | 31.6 µM (active) | inactive | inactive | 50.1 µM (active) | inactive |  | inactive | inactive | inactive | inactive |  | inactive |  |  | inactive | -5.61% | -0.0089% (inactive) |
| CCCCCCCCOc1ccc(C(=O)O)cc1 | > 92 µM (inactive) | > 92 µM (inactive) | inactive | inactive | inactive | inactive | inactive | inactive | inactive | inactive | inactive | inactive | inactive | inactive | inactive | inactive | inactive | inactive | -3.84% | 8.38% (inactive) |
| O=C(OCC1CO1)C1CCCCC1C(=O)OCC1CO1 (stereo unspecified) | > 92 µM (inactive) | > 92 µM (inactive) | inactive |  | inactive | inactive | 50.1 µM (active) |  |  |  |  |  |  |  |  | 39.8 µM (active) |  | 39.8 µM (active) |  | 0.749% (inactive) |
| c1ccc(SCCSc2ccccc2)cc1 | > 92 µM (inactive) | > 92 µM (inactive) | inactive | inactive | inactive | inactive | inactive | inactive | inactive | inactive | inactive | inactive | inactive | inactive | inactive | inactive | inactive | inactive | 0.714% | 14.7% (inactive) |
| CN(C)c1ccc(C(=N)c2ccc(N(C)C)cc2)cc1 |  | 57 µM (active) |  |  |  |  |  |  |  |  |  |  |  | 39.8 µM (active) | 39.8 µM (active) | 25.1 µM (active) | 39.8 µM (active) |  |  | 13.1% (inactive) |
| Nc1ccc(N)c(Cl)c1 | > 92 µM (inactive) | > 92 µM (inactive) | inactive | inactive | inactive | inactive | inactive | inactive | inactive | inactive | inactive | inactive | inactive | inactive | inactive | 39.8 µM (active) |  |  | 4.58% |  |
| Brc1cc(Br)c(Oc2cc(Br)c(Br)cc2Br)cc1Br | > 92 µM (inactive) | > 92 µM (inactive) | inactive | inactive | inactive | inactive | inactive | inactive | inactive | inactive | inactive | inactive | inactive | inactive | inactive | inactive | inactive | inactive |  | -1.17% (inactive) |
| C=CC(=O)OCCCCCCOC(=O)C=C |  | > 92 µM (inactive) |  | inactive | 39.8 µM (active) |  | 39.8 µM (active) | 39.8 µM (active) | 39.8 µM (active) | 39.8 µM (active) | 50.1 µM (active) | 50.1 µM (active) | 50.1 µM (active) | 39.8 µM (active) | 39.8 µM (active) | 39.8 µM (active) | 31.6 µM (active) | 39.8 µM (active) | 3.39% and -7.34% | -0.448% (inactive) and 0.963% (inactive) |
